# Rows were chosen to be rich in hits. Some 2.1% of all compounds tested hit in one or more screens of this group.
# ID4 binder: ID4 (human) binding. P47928. small molecule microarray, Flag-ID4 binding, fluorescence F/B. calls only. hit rate 1.2% among 31,000. AID 624137; call rule not given here;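 note: a binder raises fluorescence above local background on the spot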
# Target sequence (P47928 whole entry, looked up): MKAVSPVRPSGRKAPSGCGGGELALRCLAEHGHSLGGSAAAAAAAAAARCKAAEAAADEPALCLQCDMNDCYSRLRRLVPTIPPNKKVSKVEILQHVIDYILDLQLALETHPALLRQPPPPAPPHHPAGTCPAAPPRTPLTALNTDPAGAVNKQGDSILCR
# mut p53 react: mutant p53 pathway reactivation | SW480 PUMA-promoter luciferase | activation, % at 9.98 µM | hit rate 1.5% among 28,000; in the data active = activation above about 52%; inconclusive = no clear call, values can overlap the other calls
# * = called active by the depositor; i = inactive; ? = inconclusive; · = not tested or not shown; + = active, no number.
SMILES,ID4 binder,mut p53 react
O=C(C[C@@H]1CC[C@@H](NC(=O)C2CC2)[C@@H](CO)O1)NCC1CC1,i,·
Cc1nnc(SCc2nc(N)nc(Nc3ccccc3)n2)s1,i,23.3
O=C(CNC(=O)c1ccccc1)Nc1cccc(-c2cnc3ccccc3n2)c1,i,10.7
Cc1ccc(N(C(=O)COc2ccc(C(C)(C)C)cc2)C2C=CS(=O)(=O)C2)cc1 (stereo unspecified),i,-4.6
CCc1ccc(OCC(=O)Nc2ccc(-c3nc4ccccc4s3)c(O)c2)cc1,i,122.8*
Cc1c(Cl)cccc1NC(=O)Nc1cccc(Cn2cccn2)c1,i,4.6
COc1ccc(OCC(=O)Nc2ccc3oc(-c4cccc(Br)c4)nc3c2)cc1,i,43.3
Cc1ccc([N+](=O)[O-])cc1NC(=O)CSc1nnc(-c2ccc(Br)cc2)o1,i,4.2
CCc1ccc(OCC(=O)Nc2ccc(-c3nc4ccccc4o3)c(O)c2)cc1,i,59.0*
O=S(=O)(N[C@@H]1CCCN(Cc2ccc(OCCO)cc2)C1)c1ccc(Cl)cc1,+,·
O=C(CSc1nc2ccccc2[nH]1)Nc1c(Cl)cccc1Cl,i,3.5
O=C(C[C@H]1CC[C@@H](NS(=O)(=O)c2ccccc2)[C@H](CO)O1)NCCN1CCCCC1,i,·
COc1ccc(-c2ccc3c(c2)O[C@H](CN(C)C)[C@H](C)CN([C@@H](C)CO)S3(=O)=O)cc1,i,-4.1
C[C@@H]1CN([C@H](C)CO)C(=O)c2cc(NC(=O)CCC(F)(F)F)ccc2O[C@@H]1CN(C)C,i,5.6
COc1ccc(-c2nnc(SCC(=O)O)n2-c2cccc(C(F)(F)F)c2)cc1OC,i,5.9
CC(C)(C)NC(=O)c1cccc(NC(=O)COc2ccc3ccccc3c2)c1,i,2.1
Cc1ccn2cc(-c3cccc(NS(=O)(=O)c4cccc([N+](=O)[O-])c4)c3)nc2c1,i,169.7*
CNC[C@H]1Oc2ccc(NS(C)(=O)=O)cc2C(=O)N([C@H](C)CO)C[C@@H]1C,+,6.5
Cc1ccc(-c2cc(C(=O)NCc3cccnc3)c3cc(Br)ccc3n2)cc1,i,67.0*
Cc1scc(C(=O)Nc2cccc(Cn3cccn3)c2)c1-c1ccccc1,+,-27.9
O=P(CCNCc1cccnc1)(c1ccccc1)c1ccccc1,+,-8.8
COc1ccc(NC(=O)c2ccc(OC(C)C(=O)O)cc2)cc1Cl (stereo unspecified),+,8.9
Cc1cc(C)c(OCC(=O)Nc2ccccc2C#N)c(Br)c1,i,1.1
C[C@H]1CN([C@@H](C)CO)C(=O)Cc2cc(NC(=O)Cc3cn(C)c4ccccc34)ccc2O[C@H]1CN(C)S(=O)(=O)c1cccs1,i,-4.5
C[C@@H]1CN([C@@H](C)CO)S(=O)(=O)c2ccc(C3=CCCC3)cc2O[C@@H]1CN(C)C(=O)Nc1ccc2c(c1)OCO2,i,·
SMILES,ID4 binder,mut p53 react
c1ccc2[nH]c(SCCCN3CCCCC3)nc2c1,+,-6.1
CNC[C@@H]1Oc2ccc(NS(=O)(=O)c3ccccc3)cc2C(=O)N([C@@H](C)CO)C[C@@H]1C,i,3.6
COc1cc(OC)cc(-c2nnc(SCC(=O)Nc3sc4c(c3C#N)CCCC4)o2)c1,i,5.8
O=C(C[C@H]1C=C[C@@H](NC(=O)Nc2ccccc2F)[C@@H](CO)O1)NCc1ccc(F)cc1,i,·
COc1ccc(NC(=O)CCN2CCc3ccccc3C2)c(OC)c1,i,-1.6
CNC[C@H]1Oc2ccc(NS(=O)(=O)c3ccccc3)cc2C(=O)N([C@H](C)CO)C[C@H]1C,i,5.5
CCc1ccc2oc(-c3cc(NC(=O)COc4ccc(OC)cc4)ccc3Cl)nc2c1,i,13.5
O=C(c1ccc(F)cc1)n1nc(-c2ccc(Cl)cc2)nc1NCc1ccco1,i,149.6*
Cc1cc(=O)oc2cc(OC(C)C(=O)NCC3CCCO3)ccc12 (stereo unspecified),i,8.3
COCCNC(=O)c1cc(-c2cccnc2)nc2ccc(Br)cc12,i,11.9
COC(=O)C(C)Sc1nnc2c3ccccc3n(Cc3ccccc3)c2n1 (stereo unspecified),+,-1.5
COc1ccc(S(=O)(=O)N[C@@H]2CCCN(Cc3ccc(OCCO)cc3)C2)cc1,i,·
CCn1cc(CNC(=O)c2cc(-c3cccnc3)nc3ccc(Br)cc23)c(C)n1,i,-0.2
Fc1ccccc1OCCCCSc1ncccn1,i,31.0
C=CCOC(=O)[C@H]1[C@@H]2C(=O)O[C@@H](c3ccccc3)[C@@H](c3ccccc3)N2[C@@H](c2ccc(OCCOC(=O)[C@@H]3C[C@@H]4C(=O)N[C@@H](Cc5ccccc5)C(=O)N4[C@@H]3c3cccc(OCCO)c3)cc2)[C@]12C(=O)Nc1ccccc12,i,·
CCCC#Cc1cnc2c(c1)C(=O)N([C@H](C)CO)C[C@H](C)[C@H](CN(C)C(=O)c1ccc(F)cc1)O2,i,8.3
COC(=O)c1cc(OC)c(OC)cc1NC(=S)N1CCC(C(N)=O)(N2CCCCC2)CC1,+,3.7
Cc1cc(C)c(S(=O)(=O)N(C)CC(=O)Nc2cc(C(F)(F)F)ccc2Cl)c(C)c1,i,-24.2
Fc1ccc2[nH]cc(CCCN3CCN(c4nc5cc(Cl)ccc5s4)CC3)c2c1,i,-9.2
CO[C@H]1O[C@H](CO)[C@@H](OC(=O)Nc2ccccc2-c2ccccc2)[C@H](OC(=O)Nc2ccc3c(c2)OCO3)[C@@H]1OC(=O)Nc1ccc2c(c1)OCO2,i,·
COC(=O)C1(Cc2ccc(O)cc2)OC(=O)C(=O)C1c1ccc(O)cc1 (stereo unspecified),i,2.4
C[C@@H]1CCCCO[C@@H](CN(C)S(=O)(=O)c2ccc(F)cc2)[C@H](C)CN([C@H](C)CO)C(=O)c2cc(NS(=O)(=O)c3cn(C)cn3)ccc2O1,·,4.6
O=C(Nc1ccccc1C(=O)OCc1cccc([N+](=O)[O-])c1)c1ccccc1,i,8.9
C[C@@H]1CCCCO[C@H](CN(C)CC2CC2)[C@H](C)CN([C@H](C)CO)C(=O)c2cc(N(C)C)ccc2O1,i,·
O=C(c1cccs1)n1nc(-c2ccccc2)nc1NCc1ccco1,i,85.5*
SMILES,ID4 binder,mut p53 react
Cc1cc2nc(Sc3c([N+](=O)[O-])nc(C)n3Cc3ccccc3)[nH]c2cc1C,i,76.5*
COc1ccc(C(=O)CSc2nnc(-c3cc4ccccc4o3)n2C)cc1,i,-4.8
Cc1sc(NC(=O)c2cc(-c3ccccc3)nc3ccccc23)c(C(=O)NCc2cccnc2)c1C,i,-10.9
O=C(O)CNS(=O)(=O)c1ccc(Cl)c(Cl)c1,i,-7.5
Cc1ccc(S(=O)(=O)N2CCN(Cc3cccc(OCCO)c3)CC2)cc1,+,·
COC(=O)c1ccc([C@@H]2C=C(C(=O)NCc3ccccc3)O[C@H](OCCCCO)C2)cc1,i,·
Cn1c(SCC(=O)N2CCN(Cc3ccccc3)CC2)nnc1-c1ccncc1,+,-7.1
COc1ccc(S(=O)(=O)N2CCN(Cc3ccc(OCCO)cc3)CC2)cc1,+,·
CCC(=O)Nc1ccc(Br)cc1-c1nnc(SC)[nH]c1=O,i,-13.4
COc1cc(-c2nc3sc4c(c3c(=O)[nH]2)CCCC4)cc(Br)c1OCC(=O)O,+,-5.0
Cc1cc(OCC(=O)Nc2ccc(-c3nc4ccccc4s3)c(O)c2)ccc1Cl,i,26.8
